Screens from PubChem.
GPR151 activ: human GPR151 activation; actives 1% (n = 650,000); Q8TDV0; PathHunter beta-arrestin GPR151 cells, luminescence; AID 1508602; activation, % at 11.2 µM; in the data active = activation above about 4.9%
FBW7 act: activators of human E3 ligase FBW7 | Q969H0 | AID 1259310 | actives 0.13% (n = 650,000) | AlphaScreen FBW7–phospho-cyclin E peptide binding, activator screen | normalized activity (activation), % at 26.1 µM; in the data active = normalized activity above about 1.9%;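 also: purified mutant Fbw7 with reduced substrate affinity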
Target sequence (Q969H0 whole entry, looked up): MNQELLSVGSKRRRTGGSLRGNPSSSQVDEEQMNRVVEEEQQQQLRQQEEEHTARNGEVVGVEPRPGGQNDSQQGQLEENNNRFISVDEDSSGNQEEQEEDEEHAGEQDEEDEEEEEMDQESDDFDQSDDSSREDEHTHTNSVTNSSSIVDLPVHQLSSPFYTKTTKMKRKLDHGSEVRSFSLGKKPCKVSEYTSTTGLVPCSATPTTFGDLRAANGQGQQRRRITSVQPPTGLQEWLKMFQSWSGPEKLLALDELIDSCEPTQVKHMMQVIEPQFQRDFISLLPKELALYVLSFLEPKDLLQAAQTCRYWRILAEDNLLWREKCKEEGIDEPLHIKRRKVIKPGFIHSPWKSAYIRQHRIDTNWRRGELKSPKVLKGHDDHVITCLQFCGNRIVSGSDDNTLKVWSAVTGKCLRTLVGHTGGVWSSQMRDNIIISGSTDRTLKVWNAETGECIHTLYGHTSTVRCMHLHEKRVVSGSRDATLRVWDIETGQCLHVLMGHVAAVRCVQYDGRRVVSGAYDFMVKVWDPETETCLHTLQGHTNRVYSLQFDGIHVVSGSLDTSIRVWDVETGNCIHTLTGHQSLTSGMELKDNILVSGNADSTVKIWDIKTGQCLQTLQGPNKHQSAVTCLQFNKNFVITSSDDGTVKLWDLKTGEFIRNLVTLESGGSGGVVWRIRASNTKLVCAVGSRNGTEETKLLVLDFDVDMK
MITF inh: inhibitors of human MITF. AlphaScreen MITF homodimerization, bead proximity signal. inhibition, % at 2.6 µM. actives 0.91% (n = 650,000). AID 1259374; in the data active = inhibition above about 50%
TEAD-YAP block: TEAD-YAP interaction inhibition; actives 1.4% (n = 640,000); HEK-TIYL cells, TEAD-Gal4/YAP UAS-luciferase luminescence; inhibition, % at 9.12 µM; AID 1259422; in the data active = inhibition above about 32%
GPR151 conf act: confirmation of human GPR151 activators. shares compounds with GPR151 activ. GPR151 PathHunter beta-arrestin cells, luminescence, 90 min; % of EA-reagent control over plate median. activation, % at 11.2 µM. 6,700 tested, under 10 active;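 active = mean percent activation across replicates above the confirmation screen cutoff of 4.91%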
GPR119 counter: counter-screen for GPR151 activators: effect on human GPR119. GPR119 PathHunter beta-arrestin cells, luminescence, 90 min; 0 = compound-well median, 100 = enzyme-acceptor control. activation, % at 11.2 µM. actives 0.3% (n = 6,700). shares compounds with GPR151 activ;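 active = mean percent activation in the counterscreen above 29.09%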;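 also: counterscreen on off-target GPR119 to flag nonselective hits from the GPR151 activator screen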
Hits are given with their value; - = inactive; . = no result shown; ! = a repeat was not active. Rows were chosen to be rich in hits. Some 3.5% of all compounds tested hit in one or more screens of this group.

SMILES | GPR151 activ | FBW7 act | MITF inh | TEAD-YAP block | GPR151 conf act | GPR119 counter
O=C(O)c1ccc(N=c2oc3cc(O)ccc3cc2C(=O)Nc2ccccc2)cc1 | - | - | - | - | . | .
Cc1cn2c3c(=O)n(C)c(=O)n(C)c3nc2n1CCCN(C)C | - | - | - | - | . | .
Cc1c(C(=O)N/N=C/c2cccc([N+](=O)[O-])c2)[nH]c2c([N+](=O)[O-])cccc12 | 5.2 | - | - | - | - | -
COc1ccc(-c2noc(=O)n2Cc2cccc(F)c2)cc1 | - | - | - | - | . | .
Cn1nnnc1SCn1nnc2ccccc2c1=O | - | - | - | - | . | .
COc1ccc2c(c1)C(Cc1cccc(C(N)=O)c1)(c1ccc(F)cc1)C(=O)N2 (configuration not stated) | - | - | - | - | . | .
CN1C(C(=O)c2ccccc2)=C(N2CCCCC2)c2ccccc2S1(=O)=O | 8.1 | - | - | - | - | -
N#Cc1ccc(C(=O)Nc2ccccc2N2CCCC2)c(F)c1 | 14 | - | - | - | - | -
O=C(CSc1ccc(F)cc1)Nc1nc(-c2ccc(F)cc2)cs1 | 7.7 | - | - | - | - | -
CCOC(=O)CNC(=O)CSc1ncnc2scc(-c3ccc(Cl)cc3)c12 | - | - | - | - | . | .
CSc1ccc(S(=O)(=O)Nc2ccc(S(=O)(=O)N3CCOCC3)cc2)cc1 | 5.8 | - | - | - | - | -
COc1ccc(-c2nc3ccccc3c(=O)n2NCc2cccc(OC)c2)cc1 | - | - | - | - | . | .
CCOC(=O)C(NC(=O)/C(=C\c1ccc(F)cc1)NC(=O)c1ccccc1)C(C)C (configuration not stated) | 7.5 | - | - | - | - | -
COc1cc2c(N3C(=O)CCC3=O)c3c(=O)oc(C)cn3c2cc1OC | 9.1 | - | - | - | - | -
O=C(O)c1cccc(-n2cc(-c3cc(F)cc(F)c3)cn2)c1 | 7.2 | - | - | - | - | -
O=C(COC(=O)c1ccc(F)cc1Cl)NC(=O)Nc1ccc2c(c1)OCCO2 | - | - | - | - | . | .
O=C(CCc1cccs1)NCC1CCC2(CCN(C(=O)c3ccc(F)cc3)CC2)O1 (configuration not stated) | - | - | - | - | . | .
COc1cc(I)cc(CNc2ccc(F)cc2)c1O | 5.4 | - | - | - | - | -
COCCCN1C(=O)CC(CC(=O)NCc2ccccc2F)(c2ccccc2)C1=O (configuration not stated) | - | - | - | - | . | .
CC(C)C(=O)Nc1cc(Cl)c(O)c(Cl)c1 | - | - | - | - | . | .
O=C(O)CCC/C=C\C[C@@H]1[C@@H](/C=C/[C@@H](O)C2Cc3ccccc3C2)[C@@H](F)C[C@@H]1O | 5.0 | . | - | . | - | -
N=C(N)c1ccc(N)cc1 | - | - | - | - | . | .
COc1ccc(OC)c(NC(=O)CC(C)S(=O)(=O)c2cc3c(cc2C)NC(=O)CO3)c1 (configuration not stated) | 5.1 | - | - | - | - | -
CCOC(=O)N1CCN(C(=S)Nc2ccc(C)cc2)CC1 | 6.0! | - | - | - | - | -
c1ccc(C(c2ccccc2)c2noc(C3CCNCC3)n2)cc1 | 6.9 | - | - | - | - | -
SMILES | GPR151 activ | FBW7 act | MITF inh | TEAD-YAP block | GPR151 conf act | GPR119 counter
COc1ccc(C(=O)Oc2coc(CSc3nnc(NC(C)=O)s3)cc2=O)cc1 | 13 | - | - | - | - | -
Cc1ccc(C(=O)N2CCN(c3nc(-c4ccccc4)c4cc(Br)ccc4n3)CC2)cc1 | - | - | - | - | . | .
COc1ccc(C(=O)NC(=S)N2CCSCC2)cc1 | - | - | - | - | . | .
CCOC(=O)c1c(NC(=O)CSc2nnc3ccccn23)sc2c1CCCC2 | 6.8 | - | - | - | - | -
OCCNc1nc(Nc2ccccc2)nc2c1ncn2-c1ccsc1 | 5.1 | - | - | 58.8 | - | -
CC(=O)N(C)c1ccc(NC(=O)c2ccco2)cc1 | 5.3 | - | - | - | - | -
CC(C)CCn1c(=O)c2cccnc2n(Cc2cccc(F)c2)c1=O | 12 | - | - | - | - | -
Nc1nnc(Cc2cccc(Br)c2)s1 | 11 | - | - | - | - | -
C[C@@H](O)[C@@H]1NC(=O)[C@H]2CN(C(=O)OCc3ccccc3)CCN2C1=O | - | - | - | - | . | .
CC1(C)Oc2ccc(C(=O)N3CCCC3)cc2N(CC(=O)NCc2ccccc2)C1=O | 6.1 | - | - | - | - | -
O=C(O)C(Oc1ccccc1-n1cccc1)c1ccccc1 (configuration not stated) | 6.4 | - | - | - | - | -
C/C(N)=C(/C#N)C(=O)CSc1nnc(-c2ccc(Cl)cc2Cl)n1N | - | - | - | - | . | .
CC(C)/C=C/CN1CCc2nnc(CNC(=O)C3CCC(=O)N3)n2CC1 (configuration not stated) | - | - | - | - | . | .
COc1ccc(CCn2c(SCc3cccnc3)nc3ccsc3c2=O)cc1OC | - | - | - | - | . | .
C[n+]1ccccc1/C=C/c1ccc([N+](=O)[O-])cc1 | 6.6 | - | - | - | - | -
Cn1c(SCC(=O)Nc2ccc3nc(SCC(=O)c4ccc(Cl)cc4)sc3c2)nnc1-c1ccc(N)cc1 | 5.5 | 29.3 | - | - | - | -
COc1ccccc1C(=O)NNC(=O)c1cnccn1 | - | - | - | - | . | .
O=C(O)Cn1cc(/C=C2\NC(=S)N(c3ccccc3)C2=O)c2ccccc21 | - | - | - | - | . | .
COC(=O)C(NC(=O)COc1ccccc1)(Nc1ccc(C)cn1)C(F)(F)F (configuration not stated) | - | - | - | - | . | .
Cc1cccc(NC(=S)Nc2c(C)n(C)n(-c3ccccc3)c2=O)c1 | - | - | - | - | . | .
Cn1c(=O)c2c(ncn2CC(O)CN2C(=O)c3ccccc3S2(=O)=O)n(C)c1=O (configuration not stated) | 6.0 | - | - | - | - | -
CCOc1cc(S(=O)(=O)n2nnc3ccccc32)ccc1F | 5.1 | - | - | - | - | -
CCCN(CCC)CCN1C(=O)C2C(C(=O)Nc3cccc(OC)c3)C3C=CC2(O3)C1C(=O)NC1CCCCC1C (configuration not stated) | - | - | - | - | . | .
Cc1cc(NC(=O)CN2CCOCC2)c2ccccc2n1 | - | - | - | - | . | .
O=C(O)CCCC(=O)Nc1nc(-c2ccccc2)cs1 | - | - | - | - | . | .
Cc1nnc(SCC(=O)Nc2ccc(F)c([N+](=O)[O-])c2)s1 | - | - | - | - | . | .
Cc1ccc(NC(=O)CC2(CC(=O)O)CCCCC2)c(C)c1 | 5.7 | - | - | - | - | -
COCCn1c(=NC(=O)c2cc(OC)cc(OC)c2)sc2cc(OC)ccc21 | - | - | - | - | . | .
CC(C)Cc1ccc(CN2CCc3nnc(C(C)NC(=O)c4cccnc4)n3CC2)cc1 (configuration not stated) | - | - | - | - | . | .
Cc1sc(NC(=O)CCl)nc1-c1ccc2c(c1)CCN2S(C)(=O)=O | - | - | - | - | . | .
